# Screen size: about 5,500 compounds; about 2,000 (36%) were called active. Inconclusive results (about 18%) are left out. The list shows a part of the results. A number with no mark means an inactive call. Rule as the data show it: active = normalized growth mostly below about 0.91 (no sharp cut-off); inconclusive = no clear call, values can overlap the other calls; inactive = mostly above about 0.92.
# Assay: chemical genetic growth profiling, strain panel (AID 1159580);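 also: tested at 20 µM; growth read once vehicle control cultures reached saturation at 30 °C; 1 = growth at the plate median or of vehicle wells; lower values mean less growth of the strain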
# Conditions: S. cerevisiae deletion strains, growth OD
# [1] = locus YAR019C, strain CDC15, hits give low values
# [2] = locus YBL105C, strain PKC1, hits give low values
# [3] = locus YBR135W, strain CKS1, hits give low values
# [4] = locus YBR136W, strain MEC1, hits give low values
# [5] = locus YBR160W, strain CDC28, hits give low values
# [6] = locus YDL017W, strain CDC7, hits give low values
# [7] = locus YDL028C, strain MPS1, hits give low values
# [8] = locus YDL101C, strain DUN1, hits give low values
# [9] = locus YDL108W, strain KIN28, hits give low values
# [10] = locus YDL132W, strain cdc53, hits give low values
# [11] = locus YDL214C, strain PRR2, hits give low values
# [12] = locus YDR052C, strain DBF4, hits give low values
# [13] = locus YDR054C, strain cdc34, hits give low values
# [14] = locus YDR226W, strain ADK1, hits give low values
# [15] = locus YDR477W, strain SNF1, hits give low values
# [16] = locus YER123W, strain YCK3, hits give low values
# [17] = locus YER133W, strain GLC7, hits give low values
# [18] = locus YFL009W, strain cdc4, hits give low values
# [19] = locus YFL029C, strain CAK1, hits give low values
# [20] = locus YFR003C, strain YPI1, hits give low values
# [21] = locus YFR019W, strain FAB1, hits give low values
# [22] = locus YFR028C, strain CDC14, hits give low values
# [23] = locus YGR040W, strain KSS1, hits give low values
# [24] = locus YGR052W, strain FMP48, hits give low values
# [25] = locus YGR092W, strain DBF2, hits give low values
# [26] = locus YHR030C, strain SLT2, hits give low values
# [27] = locus YHR079C, strain IRE1, hits give low values
# [28] = locus YHR082C, strain KSP1, hits give low values
# [29] = locus YHR205W, strain SCH9, hits give low values
# [30] = locus YIL147C, strain SLN1, hits give low values
# [31] = locus YJL095W, strain BCK1, hits give low values
# [32] = locus YJL128C, strain PBS2, hits give low values
# [33] = locus YJL157C, strain FAR1, hits give low values
# [34] = locus YJR016C, strain ILV3, hits give low values
# [35] = locus YJR066W, strain TOR1 (second series), hits give low values
# [36] = locus YJR066W, strain TOR1, hits give low values
# [37] = locus YKL048C, strain ELM1, hits give low values
# [38] = locus YKL067W, strain YNK1, hits give low values
# [39] = locus YKL101W, strain HSL1, hits give low values
# [40] = locus YKL193C, strain SDS22, hits give low values
# [41] = locus YKL203C, strain TOR2, hits give low values
# [42] = locus YLR113W, strain HOG1, hits give low values
# [43] = locus YLR133W, strain CKI1, hits give low values
# [44] = locus YLR403W, strain SFP1, hits give low values
# [45] = locus YML070W, strain DAK1, hits give low values
# [46] = locus YMR001C, strain CDC5, hits give low values
# [47] = locus YMR205C, strain PFK2 (second series), hits give low values
# [48] = locus YMR277W, strain FCP1, hits give low values
# [49] = locus YNL006W, strain LST8, hits give low values
# [50] = locus YNL020C, strain ARK1, hits give low values
# [51] = locus YNL161W, strain CBK1, hits give low values
# [52] = locus YNL183C, strain NPR1, hits give low values
# [53] = locus YNL207W, strain RIO2, hits give low values
# [54] = locus YNL222W, strain SSU72, hits give low values
# [55] = locus YNL307C, strain MCK1 (second series), hits give low values
# [56] = locus YOL078W, strain AVO1, hits give low values
# [57] = locus YOL136C, strain PFK27, hits give low values
# [58] = locus YOR061W, strain CKA2, hits give low values
# [59] = locus YOR119C, strain RIO1, hits give low values
# [60] = locus YOR231W, strain MKK1, hits give low values
# [61] = locus YOR329C, strain SCD5, hits give low values
# [62] = locus YPL031C, strain PHO85, hits give low values
# [63] = locus YPL153C, strain RAD53, hits give low values
# [64] = locus YPL204W, strain HRR25, hits give low values
# [65] = locus YPL209C, strain IPL1, hits give low values
# [66] = locus YPL256C, strain CLN2, hits give low values
# [67] = locus YPR025C, strain CCL1, hits give low values
# [68] = locus YPR106W, strain ISR1, hits give low values
# [69] = locus YPR111W, strain DBF20, hits give low values
# [70] = strain NNK1, hits give low values
# [71] = strain TSCII, hits give low values
smiles,measurement,setting,value
COCCCNC(=S)N/N=C\c1cc(Br)ccc1O,normalized growth,[1],0.967
same,normalized growth,[2],0.971
same,normalized growth,[3],0.962
same,normalized growth,[4],0.967
same,normalized growth,[5],0.961
same,normalized growth,[6],0.966
same,normalized growth,[7],0.963
same,normalized growth,[8],0.975
same,normalized growth,[9],0.97
same,normalized growth,[10],0.963
same,normalized growth,[11],0.977
same,normalized growth,[12],0.973
same,normalized growth,[13],0.956
same,normalized growth,[14],0.96
same,normalized growth,[15],0.954
same,normalized growth,[16],0.989
same,normalized growth,[17],0.95
same,normalized growth,[18],0.96
same,normalized growth,[19],0.963
same,normalized growth,[20],0.966
same,normalized growth,[21],0.983
same,normalized growth,[22],0.972
same,normalized growth,[23],0.957
same,normalized growth,[24],1
same,normalized growth,[25],0.915
same,normalized growth,[26],0.898
same,normalized growth,[27],0.967
same,normalized growth,[28],1.03
same,normalized growth,[29],0.943
same,normalized growth,[30],0.957
same,normalized growth,[31],0.992
same,normalized growth,[32],0.936
same,normalized growth,[33],0.965
same,normalized growth,[34],0.966
same,normalized growth,[35],0.983
same,normalized growth,[36],1.02
same,normalized growth,[37],0.98
same,normalized growth,[38],0.984
same,normalized growth,[39],0.975
same,normalized growth,[40],0.954
same,normalized growth,[41],1.02
same,normalized growth,[42],0.985
same,normalized growth,[43],0.967
same,normalized growth,[44],0.91
same,normalized growth,[45],0.982
same,normalized growth,[46],0.965
same,normalized growth,[47],0.973
same,normalized growth,[48],0.961
same,normalized growth,[49],0.965
same,normalized growth,[50],0.975
same,normalized growth,[51],0.962
same,normalized growth,[52],1.09
same,normalized growth,[53],0.967
same,normalized growth,[54],0.966
same,normalized growth,[55],0.97
same,normalized growth,[56],0.964
same,normalized growth,[57],0.982
same,normalized growth,[58],0.974
same,normalized growth,[59],1.03
same,normalized growth,[60],0.997
same,normalized growth,[61],0.966
same,normalized growth,[62],0.938
same,normalized growth,[63],0.951
same,normalized growth,[64],0.937
same,normalized growth,[65],0.965
same,normalized growth,[66],0.903
same,normalized growth,[67],0.962
same,normalized growth,[68],0.971
same,normalized growth,[69],0.967
same,normalized growth,[70],0.982
same,normalized growth,[71],0.964
CCCCNC(=S)N/N=C\c1cc(Cl)cc(Cl)c1O,normalized growth,[1],0.929
same,normalized growth,[2],0.928
same,normalized growth,[3],0.922
same,normalized growth,[4],0.924
same,normalized growth,[5],0.941
same,normalized growth,[6],0.926
same,normalized growth,[7],0.926
same,normalized growth,[8],0.97
same,normalized growth,[9],0.922
same,normalized growth,[10],0.917
same,normalized growth,[11],0.65 (active)
same,normalized growth,[12],0.941
same,normalized growth,[13],0.914
same,normalized growth,[14],0.924
same,normalized growth,[15],0.513 (active)
same,normalized growth,[16],0.519 (active)
same,normalized growth,[17],0.601 (active)
same,normalized growth,[18],0.913
same,normalized growth,[19],0.936
same,normalized growth,[20],0.918
same,normalized growth,[21],0.785
same,normalized growth,[22],0.924
same,normalized growth,[23],0.531 (active)
same,normalized growth,[24],0.195 (active)
same,normalized growth,[25],0.35 (active)
same,normalized growth,[26],0.275 (active)
same,normalized growth,[27],0.601
same,normalized growth,[28],0.242 (active)
same,normalized growth,[29],0.236 (active)
same,normalized growth,[30],0.923
same,normalized growth,[31],0.352 (active)
same,normalized growth,[32],0.897
same,normalized growth,[33],0.63 (active)
same,normalized growth,[34],0.922
same,normalized growth,[35],0.58 (active)
same,normalized growth,[36],0.289 (active)
same,normalized growth,[37],0.637 (active)
same,normalized growth,[38],0.676 (active)
same,normalized growth,[39],0.385 (active)
same,normalized growth,[40],0.916
same,normalized growth,[41],0.249 (active)
same,normalized growth,[42],0.444 (active)
same,normalized growth,[43],0.49 (active)
same,normalized growth,[44],0.302 (active)
same,normalized growth,[45],0.603 (active)
same,normalized growth,[46],0.913
same,normalized growth,[47],0.603 (active)
same,normalized growth,[48],0.905
same,normalized growth,[49],0.934
same,normalized growth,[50],0.44 (active)
same,normalized growth,[51],0.932
same,normalized growth,[52],0.318 (active)
same,normalized growth,[53],0.922
same,normalized growth,[54],0.933
same,normalized growth,[55],0.362 (active)
same,normalized growth,[56],0.912
same,normalized growth,[57],0.713
same,normalized growth,[58],0.538 (active)
same,normalized growth,[59],0.343 (active)
same,normalized growth,[60],0.591
same,normalized growth,[61],0.924
same,normalized growth,[62],0.477 (active)
same,normalized growth,[63],0.495 (active)
same,normalized growth,[64],0.488 (active)
same,normalized growth,[65],0.928
same,normalized growth,[66],0.457 (active)
same,normalized growth,[67],0.931
same,normalized growth,[68],0.908
same,normalized growth,[69],0.933
same,normalized growth,[70],0.787 (active)
same,normalized growth,[71],0.918

# Reference: PubChem BioAssay AID1159580 (chemical genetic matrix, 2015)
